# From PubChem BioAssay
# CYP2C9 act: activators of human CYP2C9; P11712; recombinant CYP2C9, luciferin-H conversion, luminescence; active compounds read high; factor 1 = untreated enzyme, 0 = blocked; activation factor at 5 µM; actives 1.4% (n = 96,000);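 active = activation factor of 2 or more for CYP2C9 at a 5 µM dose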;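 also: 0 = sulfaphenazole-blocked wells and 1 = vehicle-only wells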
# CD11b adhes inh: CD11b/CD18-fibrinogen binding inhibition | P05107+P11215 | K562 CD11b/CD18 adhesion to fibrinogen, ATPlite luminescence; Mn2+ added to activate the integrin | inhibition, % at 10 µM | actives 0.54% (n = 93,000) | AID 1497;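 active = primary inhibition of 50% or more at 10 µM, then 40% or more on retest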
# CYP2C19 act: increases human CYP2C19 enzyme activity; AID 1025; activation factor at 5 µM; 96,000 tested, under 10 active; recombinant CYP2C19, luciferin-H EGE luminescence; active compounds read high; 0 = fully inhibited enzyme, 1 = untreated enzyme;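 active = activation factor of at least 2 at 5 µM in the primary screen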;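 also: 0 = wells with 2.5 mM tranylcypromine and 1 = vehicle-only wells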
# Target sequence (P33261 whole entry, looked up): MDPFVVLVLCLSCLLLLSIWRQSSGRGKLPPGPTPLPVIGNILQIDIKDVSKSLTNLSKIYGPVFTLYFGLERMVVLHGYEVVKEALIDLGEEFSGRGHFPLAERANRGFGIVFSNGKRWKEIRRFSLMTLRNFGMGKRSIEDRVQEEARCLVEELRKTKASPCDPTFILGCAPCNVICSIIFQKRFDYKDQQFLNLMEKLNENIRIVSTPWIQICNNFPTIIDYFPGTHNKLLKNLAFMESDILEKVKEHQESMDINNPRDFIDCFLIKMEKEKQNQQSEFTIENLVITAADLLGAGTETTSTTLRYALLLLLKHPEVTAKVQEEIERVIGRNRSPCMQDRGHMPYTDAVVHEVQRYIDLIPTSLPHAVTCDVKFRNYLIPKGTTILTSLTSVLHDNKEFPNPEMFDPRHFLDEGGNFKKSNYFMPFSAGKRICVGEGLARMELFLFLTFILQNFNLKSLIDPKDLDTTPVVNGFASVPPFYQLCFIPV
# CYP2C19 inhib: inhibitors of human CYP2C19 | CYP2C19 Supersomes, luciferin-H EGE luminescence, 30 min | inhibition, % at 5 µM | actives 21% (n = 96,000) | AID 778;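 active = CYP2C19 inhibition above a set limit at 5 µM in the primary screen, cut at about 50% in these data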;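 also: plate controls were negative control wells for no effect and 2.5 mM tranylcypromine positive control for full effect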
# Mac1 fbg enh: enhancers of human CD11b/CD18 binding to fibrinogen. K562 CD11b/CD18 adhesion to fibrinogen, ATPlite luminescence. activation, % at 10 µM. actives 0.07% (n = 93,000);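 active = 10 µM primary screen giving 50% or more activity, confirmed by 40% or more on retest at that dose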
# CYP2C9 inh: inhibitors of human CYP2C9. P11712. CYP2C9 Supersomes, luciferin-H conversion, luminescence. inhibition, % at 5 µM. actives 20% (n = 96,000). AID 777;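 active = blocking of liver enzyme CYP2C9 beyond about 50% at 5 µM, limit read from the data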
# Starred values were filed as active, the others as inactive; · = no result shown. Most compounds without a hit are left out; they make up all but 28% or so of the library.
SMILES,CYP2C9 act,CD11b adhes inh,CYP2C19 act,CYP2C19 inhib,Mac1 fbg enh,CYP2C9 inh
CC1=CC(C)(C)N(C(=O)C(C)N2C(=O)c3ccccc3C2=O)c2c(C)cc(C)cc21 (stereo unspecified),0.8,11,0.7,33,0,16
CN(c1cccc(NC(=O)CN(c2cccc(Cl)c2)S(=O)(=O)c2ccc(Cl)cc2)c1)S(C)(=O)=O,·,3,·,·,12,·
COC(=O)C1=C(C)N=C2SCCC(=O)N2C1/C=C/c1ccccc1 (stereo unspecified),0.7,10,0.7,35,-4,28
O=S(=O)(N1CCCCCC1)N1CCN(S(=O)(=O)N2CCCCC2)CC1,0.8,2,0.9,8,-3,20
COc1ccc2cc(C)c3nnc(SCC(=O)Nc4nc(-c5ccccc5)cs4)n3c2c1,0.5,·,0.6,40,·,45
CC(C)(CN1CCCCC1)NS(=O)(=O)c1ccc(Cl)cc1,1.1,0,0.5,55*,-4,-6
O=C(NCCc1ccccc1)c1cc2sccc2n1Cc1ccccc1,0.5,9,0.8,16,3,46
Cc1ccc(S(=O)(=O)c2c(C)nn(C(C)(C)C)c2OC(=O)C2CCCC2)cc1,0.4,13,0.6,37,3,61*
Cc1oc(-c2ccccc2)cc1C(=O)Nc1ccc(N(C)C)cc1,1,-1,1.1,-7,5,1
CCN1CCN(C(CNS(=O)(=O)c2ccc(OC)cc2)c2cccnc2)CC1 (stereo unspecified),1.1,-1,1,2,-5,-5
Cc1nnc(-c2cccc(Br)c2)c2cn(-c3ccccc3Cl)nc12,0.3,2,0.4,60*,1,66*
COc1cccc(CNC(=O)CCn2c(=O)oc3ccccc32)c1,1.2,-18,0.4,58*,-3,-21
Clc1ccccc1OCCCCn1ccnc1,0,-3,0,100*,3,96*
O=C(Nc1ccccc1)N(C1=NCCCCS1)c1ccccc1,0.9,-2,0.8,24,3,14
Cc1nn(-c2ccc(F)cc2)c(C)c1NS(=O)(=O)c1ccc(Cl)cc1,0.1,-18,0,100*,-1,91*
S=c1[nH]nc(-c2ccco2)n1Cc1ccccc1,0.5,-26,0.6,38,2,50*
CC(=O)c1cc2c(cc1NC(=O)CSc1nc3ccc(C)cc3[nH]1)OCO2,·,-5,·,·,-4,·
COCc1cc(C)nc(N2CCN(c3ccccc3)CC2)c1C#N,2.4*,-16,0.3,69*,-2,-139
Cc1ccc(-c2ccc(SCC(=O)Nc3nonc3C)nn2)cc1,0.1,-3,0.7,28,-2,86*
CC(=O)N1CCCc2cc(S(=O)(=O)NCCC3=CCCCC3)ccc21,0.9,36,0.5,53*,0,11
Cc1ccccc1OC(=O)CCC(=O)OCCCC(F)(F)C(F)(F)F,0.6,-1,0.5,54*,3,41
COc1ccc(/C=N/NC(=O)COc2cccc3ccccc23)c(C(=O)O)c1OC,·,-2,·,·,-3,·
N#Cc1c(C(F)(F)F)cc(-c2ccccc2)[nH]c1=O,0.4,·,1.1,-10,·,58*
Cc1ccc2c(CC(=O)N3CCN(S(=O)(=O)c4cccs4)CC3)coc2c1,0.2,10,0.1,92*,-2,80*
CCN(CC)CCNS(=O)(=O)c1ccc(OC)c(Br)c1,1.5,3,0.7,32,-4,-52
SMILES,CYP2C9 act,CD11b adhes inh,CYP2C19 act,CYP2C19 inhib,Mac1 fbg enh,CYP2C9 inh
COc1ccc(OC)c(C2Nc3nc4ccccc4n3C(C)=C2C(=O)Nc2ccc(C)cc2C)c1 (stereo unspecified),0.9,8,0.9,10,2,10
O=C(CN1C(=O)COc2ccccc21)NCCC1=CCCCC1,0.8,-5,0.2,81*,-3,16
O=S(=O)(NCC1OCCc2ccccc21)c1ccc(S(=O)(=O)N2CCOCC2)cc1 (stereo unspecified),1,-1,0.9,11,-6,1
CC(=O)NCCn1c(SCc2ccccc2F)nc2ccccc2c1=O,0,11,0,98*,-3,97*
CCc1ccc(NC2CC(=O)N(c3ccc(OC)cc3OC)C2=O)cc1 (stereo unspecified),1,-15,0.9,12,-2,-1
CCOC(=O)c1cc(-c2ccc(C)cc2)n(CC(=O)NCc2ccco2)c1C,0.2,-7,0.2,83*,0,77*
COCCN(CC(=O)Nc1ccccc1)S(=O)(=O)c1ccc(S(=O)(=O)N2CCCC2)cc1,0.3,10,0.9,11,1,73*
CCOC(=O)c1sc(N)c(C#N)c1COC(=O)CNC(=O)c1cc(OC)c(OC)c(OC)c1,0.4,-2,0.5,53*,2,64*
C=CCSc1nc2ccccc2n1Cc1nnc(-c2cccs2)o1,0.5,3,0.3,67*,4,53*
CCOc1ccccc1CNS(=O)(=O)c1ccc2[nH]c(=O)sc2c1,1,15,0,96*,1,3
C=CCn1c(O)c(C(CC)=NCc2cccnc2)c(=O)[nH]c1=O,0.7,48,0.5,54*,8,26
COCCCNC(=O)c1ccc(Cn2c(=O)c3ccccc3n(Cc3ccc(C)cc3)c2=O)cc1,0.5,12,0.5,47,2,54*
Cc1ccc(N2CCCn3c2nc2c3c(=O)n(CC(=O)OCc3ccccc3)c(=O)n2C)cc1C,0.4,-2,0.8,22,-6,55*
COC(=O)CC(=O)CSc1nc(C)cc(C)c1C#N,0.8,-7,0.7,31,-5,21
COc1ccc(CCNS(=O)(=O)c2ccc(OC)cc2)cc1,0.4,·,0.3,65*,·,57*
CCn1c(=O)cc(SCC(=O)NCc2ccco2)c2ccccc21,1.7,24,0.8,19,-6,-74
COc1cc(OC)cc(C(=O)NCCN2CCOCC2)c1,1.2,-12,1,2,3,-15
COc1cc(C2CC(=O)c3cnc(N)nc3C2)cc(OC)c1OC (stereo unspecified),1,-4,0.9,7,-4,-2
CCc1c(C(=O)NCc2ccc3c(c2)OCO3)[nH]c(C)c1C(C)=O,0.2,·,0.6,41,·,80*
Cc1ccc(NC(=O)COC(=O)c2ccn(C)n2)cc1,0.7,-21,0.2,79*,-2,35
COc1ccc(-c2noc(C3CCCN(C(=O)CCc4ccccc4)C3)n2)cc1 (stereo unspecified),0.3,1,0.6,44,-1,70*
Cc1ccc(=O)n(C(C(=O)NCc2ccco2)C(=O)c2ccc(F)cc2)c1 (stereo unspecified),1.1,-12,0.9,6,4,-9
Cc1ccc(N2CSC3=C(C#N)C(c4cccs4)CC(=O)N3C2)cc1 (stereo unspecified),0.1,-7,0.6,37,-3,86*
Cc1ccc(N(C(=O)Nc2ccccc2)C2=NCC(C)S2)cc1 (stereo unspecified),0.1,3,0.3,71*,4,86*
